# This is part of a sample that, as a whole, favours compounds with a hit. Of some 83,000 tested, about 20% had one in any assay.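 Plates (96-well) were seeded with cells, treated with compound at one concentration, and incubated for 48 hours before percent growth was determined.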 Calls of active or inactive are those of the source. Rule for the calls: active = growth percent below 10; inactive = the rest.
# Test system: MCF7 breast
# Test: NCI-60 one-dose screen, 48 h (100 = growth as untreated, 0 = no growth, -100 = all killed)
# Details: 10 µM
row,SMILES,growth
1,CCN1CCN(Cc2ccc(C(=O)Nc3cccc(-c4cn(-c5ccc6oc(=O)ccc6c5)nn4)c3)cc2C(F)(F)F)CC1,-100% (active)
2,COc1cc2oc(-c3cccc(C(=O)Nc4ccc(Cl)cc4)c3)cc(=O)c2c(OCCNC(=O)CNC(=O)OC(C)(C)C)c1OC,42% (inactive)
3,O=C(NO)c1ccc(CN2CCN(c3nc(-c4ccccc4)c4ccccc4n3)CC2)cc1,9.79% (active)
4,COC[C@@H](CC(C)C)N=C1NC(=O)/C(=C/c2ccc3ncsc3c2)N1,-17.7% (active)
5,O=C(/C=C/Nc1ccc(F)cc1F)c1ccc2c(c1)Nc1ccccc1S2,37.9% (inactive)
6,COc1ccc(-c2cc(C(=O)N=Nc3c(O)[nH]c4ccc(F)cc34)c3ccccc3n2)cc1,23.6% (inactive)
7,COc1cc(C2CC(c3ccccc3)=Nc3c(N)nc(N)nc3N2)ccc1Oc1nc(Nc2ccc(F)cc2)nc(N(C)C)n1 (centres undefined),2.04% (active)
8,COc1ccc(-c2cc(C(=O)N=Nc3c(O)[nH]c4ccccc34)c3ccccc3n2)cc1,-49.6% (active)
9,Cc1ccc(CSc2nc(Cl)c(C#N)c(-c3ccc(F)cc3)n2)cc1,72.9% (inactive)
10,O=C(Nc1ccc(I)cc1)Nc1nc2ccc([N+](=O)[O-])cc2s1,-93.6% (active)
11,O=C(Nc1nc2ccccc2s1)c1ccc(Br)cc1,41.6% (inactive)
12,O=c1oc2ccccc2cc1-c1csc(N=Nc2c(O)[nH]c3ccc(Br)cc23)n1,80.7% (inactive)
13,COc1cccc(-c2ccc(/C=N/NC(=O)c3[nH]c4ccc(Br)cc4c3-c3ccccc3)o2)c1,4.65% (active)
14,COc1ccc(-c2cc(-c3cc(C(=O)c4ccc(Br)cc4)n4ccc(C)cc34)nc(N)c2C#N)cc1,79.1% (inactive)
15,CC1(C)[C@@H](NCO)CC[C@]2(C)[C@H]3C(=O)C=C4[C@@H]5C[C@](C)(CO)CC[C@]5(C)CC[C@@]4(C)[C@]3(C)CC[C@@H]12,33.7% (inactive)
16,CO[C@@H]1CSS[C@H]1Cn1nc(-c2ccc(Oc3ccccc3)cc2)c2c(N)ncnc21,30.7% (inactive)
17,CC(=O)Nc1ccc(-c2cn(-c3cccc(C(=O)Nc4ccc(F)c(C(F)(F)F)c4)c3)nn2)cn1,4.2% (active)

row,SMILES,growth
1,CC1(c2ccccc2)NC(=O)N(CC(=O)Nc2ccc(C(=O)/C=C/c3ccccc3)cc2)C1=O (centres undefined),-19.6% (active)
2,CN(C(=O)c1ccc(C(C)(C)C)cc1)c1sc2c(c1C#N)CCC(=O)C2,25.7% (inactive)
3,Nc1nc(-c2ccccc2)cs1,39.7% (inactive)
4,CN1C(=O)N(C)C2SC(N/N=C/c3cccs3)=NC21 (centres undefined),13.3% (inactive)
5,O=C(CSc1nnc(-c2c[nH]c3ccccc23)n1-c1ccccc1)c1ccccc1,36.2% (inactive)
6,Nc1nc2c(F)c(F)c(F)c(F)c2s1,93.7% (inactive)
7,CC1=C(c2cc(-c3ccc(Cl)cc3)c(C#N)c(N)n2)C(c2ccccc2)NC(=S)N1 (centres undefined),31.6% (inactive)
8,Cc1noc2c(Cc3ccc([N+](=O)[O-])cc3)nn(CC(=O)N/N=C/c3ccc(Cl)cc3)c(=O)c12,52.5% (inactive)
9,CN1CCN(Cc2ccc(C(=O)Nc3cccc(Nc4ccc5cc(O)ccc5n4)c3)cc2C(F)(F)F)CC1,-78.4% (active)
10,CN1CCN(c2ccc(C(=O)/C=C/c3ccc(OC(F)F)cc3)cc2)CC1,-71.7% (active)
11,CN1CCN(Cc2ccc(NC(=O)c3cncc(C#Cc4cnc5ccc(N[C@H]6CCOC6)nn45)c3)cc2C(F)(F)F)CC1,-84.4% (active)
12,C/C(=N\NC(N)=S)c1ccc(Nc2nc(SC(C)C)nc(-c3ccccc3)c2C#N)cc1,64.2% (inactive)
13,COc1ccc2[nH]c(=O)c(CSc3ccc(Nc4nccc(-c5ccc(Cl)cc5)n4)cc3)cc2c1,84.5% (inactive)
14,CCOc1ccc(/C=N/NC(=O)Cn2nc(Cc3ccc([N+](=O)[O-])cc3)c3onc(C)c3c2=O)cc1,9.23% (active)
15,Brc1ccc(/C=C/c2n(Cc3ccc4ccccc4c3)c3ccccc3[n+]2Cc2ccc3ccccc3c2)cc1,-65.7% (active)
16,COc1ccc(C2N(c3ccc(Br)cc3)N=C(C(C)=O)N2[C@H]2[C@H](OC(C)=O)O[C@H](COC(C)=O)[C@@H](OC(C)=O)[C@@H]2OC(C)=O)cc1 (some centres undefined),62.7% (inactive)
17,CCN1CCN(c2ccc(NC(=O)Nc3ccc(-c4cc(C(=O)NC(C)C)c5ncccc5n4)cc3)cc2C(F)(F)F)CC1,-89.9% (active)
